What was measured:
Experiment in all cases: DAPPL (digital affinity profiling via proximity ligation, sequencing); 10 mM Tris-HCl pH 7.5, 50 mM NaCl, 1 mM DTT, 4% glycerol, room temperature, 30 min; GST-TFs on glutathione beads, 16-mer random dsDNA library, 0.1% formaldehyde crosslink after washing; high values mean tight binding
Details in all cases: protein: recombinant; tags: N-terminal GST; dsDNA, one strand shown
ELK4 = target: T1, ELK4 (Homo sapiens, UniProt P28324-2 1-405)
T1 sequence: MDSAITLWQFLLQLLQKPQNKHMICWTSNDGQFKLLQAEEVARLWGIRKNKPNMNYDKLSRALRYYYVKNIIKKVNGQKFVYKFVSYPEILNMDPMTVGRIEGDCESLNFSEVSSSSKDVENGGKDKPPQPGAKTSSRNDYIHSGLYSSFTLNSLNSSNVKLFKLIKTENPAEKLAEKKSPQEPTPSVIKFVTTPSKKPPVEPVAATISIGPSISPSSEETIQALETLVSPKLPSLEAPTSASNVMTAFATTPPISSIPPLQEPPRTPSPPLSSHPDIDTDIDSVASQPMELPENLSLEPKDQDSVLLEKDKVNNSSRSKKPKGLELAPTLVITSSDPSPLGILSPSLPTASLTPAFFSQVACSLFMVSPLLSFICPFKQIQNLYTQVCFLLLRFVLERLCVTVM
Outline: (§1)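 GST fusions of human transcription factors were expressed in yeast and captured with glutathione beads. Once given DNA barcodes and pooled alongside a tag-only sample, they were incubated for 30 min at room temperature with 200 nmole of a random double-stranded 16-mer DNA library in Tris/NaCl/DTT/glycerol buffer, then washed, crosslinked (0.1% formaldehyde), proximity-ligated, PCR-amplified and sequenced on an Illumina NextSeq500. The binding signal of each hexamer is its read frequency for a factor divided by its frequency for the tag-only sample.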

ETV2 = target: T2, ETV2 (Homo sapiens, UniProt O00321 1-342)
T2 sequence: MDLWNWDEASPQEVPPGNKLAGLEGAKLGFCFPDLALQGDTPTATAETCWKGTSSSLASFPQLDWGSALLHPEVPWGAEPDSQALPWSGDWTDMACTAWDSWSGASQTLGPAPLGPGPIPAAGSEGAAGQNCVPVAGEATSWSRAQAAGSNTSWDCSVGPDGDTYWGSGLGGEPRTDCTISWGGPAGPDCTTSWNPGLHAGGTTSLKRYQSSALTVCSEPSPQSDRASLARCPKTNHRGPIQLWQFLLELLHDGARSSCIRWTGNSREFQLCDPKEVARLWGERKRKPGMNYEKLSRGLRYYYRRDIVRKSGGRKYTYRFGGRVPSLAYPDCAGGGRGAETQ
Outline: as §1

CRX = CRX (Homo sapiens, UniProt O43186 1-299)
Chain of CRX (O43186 whole entry): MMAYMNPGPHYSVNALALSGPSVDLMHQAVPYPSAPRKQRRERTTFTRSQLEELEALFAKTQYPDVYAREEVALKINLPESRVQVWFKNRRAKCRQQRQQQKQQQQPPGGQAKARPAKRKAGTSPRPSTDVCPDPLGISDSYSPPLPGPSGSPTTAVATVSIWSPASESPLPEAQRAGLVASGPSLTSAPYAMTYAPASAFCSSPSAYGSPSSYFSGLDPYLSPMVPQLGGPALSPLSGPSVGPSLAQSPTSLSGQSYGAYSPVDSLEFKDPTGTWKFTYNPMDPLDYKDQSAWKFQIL
Outline: as §1

ELF3 = target: T3, ELF3 (Homo sapiens, UniProt P78545 1-371)
T3 sequence: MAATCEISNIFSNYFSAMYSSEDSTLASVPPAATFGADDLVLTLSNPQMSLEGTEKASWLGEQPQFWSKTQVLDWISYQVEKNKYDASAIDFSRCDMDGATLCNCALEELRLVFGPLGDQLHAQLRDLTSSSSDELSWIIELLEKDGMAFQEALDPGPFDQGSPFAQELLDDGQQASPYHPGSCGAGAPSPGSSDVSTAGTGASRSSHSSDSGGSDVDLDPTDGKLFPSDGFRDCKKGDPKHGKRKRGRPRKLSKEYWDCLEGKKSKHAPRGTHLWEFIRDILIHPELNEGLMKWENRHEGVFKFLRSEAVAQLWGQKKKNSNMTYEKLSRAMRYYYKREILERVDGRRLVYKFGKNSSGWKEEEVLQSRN
Outline: as §1

ELF5 = target: T4, ELF5 (Homo sapiens, UniProt Q9UKW6-2 1-255)
T4 sequence: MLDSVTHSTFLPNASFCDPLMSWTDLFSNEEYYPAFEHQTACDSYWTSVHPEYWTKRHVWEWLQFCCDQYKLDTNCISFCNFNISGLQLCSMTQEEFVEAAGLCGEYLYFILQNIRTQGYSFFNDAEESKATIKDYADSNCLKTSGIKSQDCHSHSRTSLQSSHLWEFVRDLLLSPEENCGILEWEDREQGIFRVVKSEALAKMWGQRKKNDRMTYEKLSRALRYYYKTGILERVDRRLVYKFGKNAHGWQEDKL
Outline: as §1

ETV7 = target: T5, ETV7 (Homo sapiens, UniProt Q9Y603 1-341)
T5 sequence: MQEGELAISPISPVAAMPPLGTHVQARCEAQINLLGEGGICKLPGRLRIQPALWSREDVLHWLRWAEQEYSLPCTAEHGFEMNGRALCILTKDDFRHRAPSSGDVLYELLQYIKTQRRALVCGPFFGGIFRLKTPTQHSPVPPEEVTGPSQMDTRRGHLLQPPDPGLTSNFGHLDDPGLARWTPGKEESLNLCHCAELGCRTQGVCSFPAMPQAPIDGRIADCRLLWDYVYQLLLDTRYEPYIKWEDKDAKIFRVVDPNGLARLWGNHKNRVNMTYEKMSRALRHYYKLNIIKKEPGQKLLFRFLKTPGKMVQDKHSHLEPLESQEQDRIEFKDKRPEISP
Outline: as §1

Sequence | binding signal (ELK4) | binding signal (ETV2) | binding signal (CRX) | binding signal (ELF3) | binding signal (ELF5) | binding signal (ETV7)
AGCTGT | 1.04 fold enrichment (6-mer frequency, TF over GST control) | 1.07 fold enrichment (6-mer frequency, TF over GST control) | 1.02 fold enrichment (6-mer frequency, TF over GST control) | – | – | –
CCCCGT | – | 1.1 fold enrichment (6-mer frequency, TF over GST control) | – | 1.26 fold enrichment (6-mer frequency, TF over GST control) | 1.06 fold enrichment (6-mer frequency, TF over GST control) | –
TGCGGC | – | – | – | 1.33 fold enrichment (6-mer frequency, TF over GST control) | – | 1.07 fold enrichment (6-mer frequency, TF over GST control)
CGCTGG | 1.01 fold enrichment (6-mer frequency, TF over GST control) | 1.03 fold enrichment (6-mer frequency, TF over GST control) | – | – | – | 1.02 fold enrichment (6-mer frequency, TF over GST control)
AAACCG | – | 1.03 fold enrichment (6-mer frequency, TF over GST control) | – | 1.07 fold enrichment (6-mer frequency, TF over GST control) | 1.02 fold enrichment (6-mer frequency, TF over GST control) | 1.04 fold enrichment (6-mer frequency, TF over GST control)
GGTCCT | 1.05 fold enrichment (6-mer frequency, TF over GST control) | 1.13 fold enrichment (6-mer frequency, TF over GST control) | – | – | – | 1.09 fold enrichment (6-mer frequency, TF over GST control)
CATACC | – | 1.16 fold enrichment (6-mer frequency, TF over GST control) | – | 1 fold enrichment (6-mer frequency, TF over GST control) | 1.04 fold enrichment (6-mer frequency, TF over GST control) | 1.03 fold enrichment (6-mer frequency, TF over GST control)
CGATGT | – | 1.07 fold enrichment (6-mer frequency, TF over GST control) | – | 1.11 fold enrichment (6-mer frequency, TF over GST control) | – | 1.14 fold enrichment (6-mer frequency, TF over GST control)
AGTGTC | – | 1.02 fold enrichment (6-mer frequency, TF over GST control) | – | 1.11 fold enrichment (6-mer frequency, TF over GST control) | 1.15 fold enrichment (6-mer frequency, TF over GST control) | 1.16 fold enrichment (6-mer frequency, TF over GST control)
GAAGTC | – | 1.08 fold enrichment (6-mer frequency, TF over GST control) | – | 1.1 fold enrichment (6-mer frequency, TF over GST control) | 1.26 fold enrichment (6-mer frequency, TF over GST control) | 1.1 fold enrichment (6-mer frequency, TF over GST control)
GCCGCC | – | – | – | 1.08 fold enrichment (6-mer frequency, TF over GST control) | 1.01 fold enrichment (6-mer frequency, TF over GST control) | 1.03 fold enrichment (6-mer frequency, TF over GST control)
CTGCGG | – | 1.25 fold enrichment (6-mer frequency, TF over GST control) | – | 1.2 fold enrichment (6-mer frequency, TF over GST control) | 1.06 fold enrichment (6-mer frequency, TF over GST control) | 1.18 fold enrichment (6-mer frequency, TF over GST control)
CGCTAT | 1.07 fold enrichment (6-mer frequency, TF over GST control) | 1.15 fold enrichment (6-mer frequency, TF over GST control) | – | 1.01 fold enrichment (6-mer frequency, TF over GST control) | 1.16 fold enrichment (6-mer frequency, TF over GST control) | 1.25 fold enrichment (6-mer frequency, TF over GST control)
TGTGGC | 1.16 fold enrichment (6-mer frequency, TF over GST control) | 1.23 fold enrichment (6-mer frequency, TF over GST control) | – | 1.02 fold enrichment (6-mer frequency, TF over GST control) | – | 1.01 fold enrichment (6-mer frequency, TF over GST control)
AACGGA | – | 1.02 fold enrichment (6-mer frequency, TF over GST control) | – | 1.03 fold enrichment (6-mer frequency, TF over GST control) | 1.11 fold enrichment (6-mer frequency, TF over GST control) | 1.01 fold enrichment (6-mer frequency, TF over GST control)
GTAGTT | 1.1 fold enrichment (6-mer frequency, TF over GST control) | 1.04 fold enrichment (6-mer frequency, TF over GST control) | – | 1.09 fold enrichment (6-mer frequency, TF over GST control) | 1.07 fold enrichment (6-mer frequency, TF over GST control) | 1.03 fold enrichment (6-mer frequency, TF over GST control)
TGCCGG | – | – | – | 1.11 fold enrichment (6-mer frequency, TF over GST control) | 1.09 fold enrichment (6-mer frequency, TF over GST control) | –
ACGGTT | – | 1.16 fold enrichment (6-mer frequency, TF over GST control) | – | – | 1.05 fold enrichment (6-mer frequency, TF over GST control) | 1.04 fold enrichment (6-mer frequency, TF over GST control)
GTTGCG | 1.01 fold enrichment (6-mer frequency, TF over GST control) | 1.03 fold enrichment (6-mer frequency, TF over GST control) | – | – | 1.02 fold enrichment (6-mer frequency, TF over GST control) | 1.04 fold enrichment (6-mer frequency, TF over GST control)
AGTGAC | – | – | – | – | 1.11 fold enrichment (6-mer frequency, TF over GST control) | 1.03 fold enrichment (6-mer frequency, TF over GST control)
GCAACC | – | – | – | – | 1.02 fold enrichment (6-mer frequency, TF over GST control) | 1.01 fold enrichment (6-mer frequency, TF over GST control)
CATGCA | 1.05 fold enrichment (6-mer frequency, TF over GST control) | 1.12 fold enrichment (6-mer frequency, TF over GST control) | – | 1.16 fold enrichment (6-mer frequency, TF over GST control) | 1.01 fold enrichment (6-mer frequency, TF over GST control) | 1.03 fold enrichment (6-mer frequency, TF over GST control)
TGGTGG | 1.04 fold enrichment (6-mer frequency, TF over GST control) | 1.03 fold enrichment (6-mer frequency, TF over GST control) | – | – | – | 1.09 fold enrichment (6-mer frequency, TF over GST control)
GCAATT | 1.01 fold enrichment (6-mer frequency, TF over GST control) | 1.01 fold enrichment (6-mer frequency, TF over GST control) | – | 1.17 fold enrichment (6-mer frequency, TF over GST control) | 1.08 fold enrichment (6-mer frequency, TF over GST control) | 1.18 fold enrichment (6-mer frequency, TF over GST control)
ATTGGC | 1.06 fold enrichment (6-mer frequency, TF over GST control) | 1.1 fold enrichment (6-mer frequency, TF over GST control) | 1.07 fold enrichment (6-mer frequency, TF over GST control) | 1.24 fold enrichment (6-mer frequency, TF over GST control) | 1.08 fold enrichment (6-mer frequency, TF over GST control) | 1.04 fold enrichment (6-mer frequency, TF over GST control)
GTCCGC | 1.09 fold enrichment (6-mer frequency, TF over GST control) | – | – | 1.01 fold enrichment (6-mer frequency, TF over GST control) | 1.07 fold enrichment (6-mer frequency, TF over GST control) | –
ATGGCG | – | – | – | 1.03 fold enrichment (6-mer frequency, TF over GST control) | 1.01 fold enrichment (6-mer frequency, TF over GST control) | 1.01 fold enrichment (6-mer frequency, TF over GST control)
CCCGGT | 1.13 fold enrichment (6-mer frequency, TF over GST control) | – | – | 1.06 fold enrichment (6-mer frequency, TF over GST control) | 1.05 fold enrichment (6-mer frequency, TF over GST control) | 1.01 fold enrichment (6-mer frequency, TF over GST control)

— PMC7862700, “An all-to-all approach to the identification of sequence-specific readers for epigenetic DNA modifications on cytosine”
